Calls of active or inactive are those of the source. Rule for the calls: active = hit-call score of the fitted dose curve at least 0.9, where 1 is the maximum; inactive = score below 0.9.
Target: Hypoxia-inducible factor 1-alpha (Homo sapiens) (UniProt Q16665)
Test: ATG_HIF1a_CIS: Attagene CIS-FACTORIAL HepG2 Assay for human Hypoxia Inducible Factor 1 (HIF1A) (AID 2282951)
Settings: HepG2 Attagene cis-factorial HIF1a reporter transcription; actives raise or lower the signal
Procedure, shortened: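 Dosed 24 h, transfected HepG2 cells yielded total RNA whose reporter transcripts were RT-PCR-amplified and sized by capillary electrophoresis using fluorescent labelling; DMSO defined baseline, with gain and loss of signal both fitted.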

Hypoxia-inducible factor 1-alpha (Homo sapiens), sequence (Q16665 whole entry, looked up): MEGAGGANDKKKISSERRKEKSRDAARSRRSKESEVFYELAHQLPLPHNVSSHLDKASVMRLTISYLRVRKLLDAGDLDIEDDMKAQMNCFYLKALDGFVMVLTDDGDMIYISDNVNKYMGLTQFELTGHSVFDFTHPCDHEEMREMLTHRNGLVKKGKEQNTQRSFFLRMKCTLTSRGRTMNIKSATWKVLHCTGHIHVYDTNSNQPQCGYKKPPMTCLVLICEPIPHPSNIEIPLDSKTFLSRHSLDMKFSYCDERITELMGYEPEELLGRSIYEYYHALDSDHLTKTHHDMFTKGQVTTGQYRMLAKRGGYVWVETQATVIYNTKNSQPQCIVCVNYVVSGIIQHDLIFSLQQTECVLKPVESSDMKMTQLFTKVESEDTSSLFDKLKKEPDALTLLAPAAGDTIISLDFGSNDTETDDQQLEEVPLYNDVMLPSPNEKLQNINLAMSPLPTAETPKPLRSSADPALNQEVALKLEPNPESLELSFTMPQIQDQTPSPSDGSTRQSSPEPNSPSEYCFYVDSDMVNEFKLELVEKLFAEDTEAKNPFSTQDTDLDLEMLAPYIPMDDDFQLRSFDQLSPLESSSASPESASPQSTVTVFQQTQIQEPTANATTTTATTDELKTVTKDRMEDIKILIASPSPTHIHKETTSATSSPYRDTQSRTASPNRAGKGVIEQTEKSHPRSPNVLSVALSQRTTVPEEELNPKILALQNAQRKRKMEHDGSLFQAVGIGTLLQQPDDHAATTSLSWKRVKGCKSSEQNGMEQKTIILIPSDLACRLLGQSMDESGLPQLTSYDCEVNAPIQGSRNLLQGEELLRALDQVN

Q: How did the outcome turn out when `O=C1CCCCCCCCCCCCCC1` was run?
A: The outcome was “inactive”.

Q: Which outcome does the source give for `CCCC(=O)OC/C=C(\C)CCC=C(C)C` here?
A: The outcome was “inactive”.

Q: For `CCCCCCC(O)CCCCCCCCCCC(=O)OC` (stereo unspecified), which outcome is on record?
A: Its outcome is “inactive”.

Q: Which outcome does the source give for `O=S(=O)(O)c1cccc2ccccc12` here?
A: The outcome was “inactive”.

Q: With `C/C=C(\C)C(=O)OCC/C=C\CC` as the molecule, how does the outcome read?
A: Its outcome is “inactive”.

Q: For `CC/C=C\CC/C=C/C(OCC)OCC`, which outcome is on record?
A: The outcome was “inactive”.

Q: For `C=CCOCC(CC)(CO)COCC=C`, which outcome is on record?
A: Its outcome is “inactive”.

Q: How did the outcome turn out when `CN1CCCC1` was run?
A: Its outcome is “inactive”.

Q: For `O=[N+]([O-])c1ccccc1C(F)(F)F`, which AC50 is on record?
A: The AC50 was 48.9 µM (active).

Q: How did the outcome turn out when `CCC(=O)OCc1ccc(OC)cc1` was run?
A: The outcome was “inactive”.

Q: For `CCC(C)=NO`, which outcome is on record?
A: Its outcome is “inactive”.

Q: How did the outcome turn out when `COc1cccc(OC)c1C(=O)O` was run?
A: Its outcome is “inactive”.

Q: Which outcome does the source give for `C=C1CC[C@H]2C[C@@H]1C2(C)C` here?
A: Its outcome is “inactive”.

Q: With `CCCCCC1CCCC(=O)O1` (stereo unspecified) as the molecule, how does the outcome read?
A: Its outcome is “inactive”.

Q: `Cc1cc(-n2nc3ccc(Cl)cc3n2)c(O)c(C(C)(C)C)c1` was tested. Which outcome did it give?
A: The outcome was “inactive”.

Q: Which outcome does the source give for `NC(=O)c1ccc(N)cc1` here?
A: Its outcome is “inactive”.

Q: Which outcome does the source give for `CC(C)=CCOC(=O)c1ccccc1` here?
A: Its outcome is “inactive”.

Q: With `C=CN1CCCCCC1=O` as the molecule, how does the outcome read?
A: The outcome was “inactive”.

Q: With `Oc1ccc(Oc2ccccc2)cc1` as the molecule, how does the outcome read?
A: The outcome was “inactive”.

Q: Which outcome does the source give for `CC(=O)CCc1ccccc1` here?
A: The outcome was “inactive”.

Q: With `CN(C)c1ccc(C(c2ccccc2)c2ccc(N(C)C)cc2)cc1` as the molecule, how does the outcome read?
A: Its outcome is “inactive”.

From PubChem BioAssay (EPA / NIEHS)
